From PubChem BioAssay
HSF1 inh: HSF1 inhibitors in luciferase reporter cells, primary screen, cell-based, NIH3T3, luminescence. NIH3T3-HGL HSE-luciferase, MG132-induced, luminescence 8 h; stronger effect = lower value. activity change, negative = inhibition, % at 7.5 µM (by protocol). 300,000 tested, 0.77% active. AID 2098, 2009;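 active = more than half of replicate wells show activity change below -50%, luminescence cut by over half; inconclusive = some wells, but at most half, below -50%; inactive = no replicate well below -50%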;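 also: luciferase reports HSF-1 transcriptional activity via heat shock element; 0% = median of DMSO wells and -100% = zero luminescence signal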
HSP90 inh: HSP90 inhibitors, primary screen, cell lysate, luminescence; Rabbit reticulocyte lysate, luciferase refolding luminescence, 3 h; inhibition, % at 5.6 µM; 290,000 tested, 0.91% active; AID 1789, 2009;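 active = inhibition above the screen-wide mean plus 3 SD, computed separately per campaign, cut at about 16% in these data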;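 also: 0% = DMSO wells and 100% = 60 µM geldanamycin wells; inhibitors lower the luminescence because luciferase stays unfolded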
GAA850 FXN act: FXN promoter activators, primary screen, cell-based, luciferase luminescence, HEK293 lucGAA850; HEK293 lucGAA850 FXN promoter luciferase reporter, 24 h; percent of 10 µM SAHA response; activation, % at 6 µM; 360,000 tested, 0.56% active;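 active = activation above the average of all compounds screened plus 3 SD, cutoff fixed separately per campaign, cut at about 7.5% in these data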;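 also: 0% = DMSO wells and 100% = 10 µM SAHA wells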
HSF-1 act: HSF-1 activators, primary screen, NIH3T3-HGL cells, MG132 stress, luminescence, single point. 300,000 tested, 1.7% active. activation, % at 9 µM. NIH3T3-HGL HSF-1 luciferase reporter, 8 h; 100% = twice DMSO control signal. AID 504408, 2011;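 active = mean replicate activation of at least 50% with a set share of replicates each reaching 50%; inconclusive = only one of those two conditions met; inactive = mean below 50% and too few replicates reaching it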;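 also: 0% = median of the neutral control wells and 100% = twice that signal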
AHR activator: AHR activators, primary screen, cell-based, luminescence, luciferase reporter, human; Aryl hydrocarbon receptor (Homo sapiens), P35869; AHR-responsive luciferase reporter cells; activation, % at 5 µM; 320,000 tested, 2.5% active; AID 2796, 2010; in the data active = activation above about 47%;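 also: 0% = vehicle wells and 100% = reference agonist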
Target sequence (P35869 whole entry, looked up): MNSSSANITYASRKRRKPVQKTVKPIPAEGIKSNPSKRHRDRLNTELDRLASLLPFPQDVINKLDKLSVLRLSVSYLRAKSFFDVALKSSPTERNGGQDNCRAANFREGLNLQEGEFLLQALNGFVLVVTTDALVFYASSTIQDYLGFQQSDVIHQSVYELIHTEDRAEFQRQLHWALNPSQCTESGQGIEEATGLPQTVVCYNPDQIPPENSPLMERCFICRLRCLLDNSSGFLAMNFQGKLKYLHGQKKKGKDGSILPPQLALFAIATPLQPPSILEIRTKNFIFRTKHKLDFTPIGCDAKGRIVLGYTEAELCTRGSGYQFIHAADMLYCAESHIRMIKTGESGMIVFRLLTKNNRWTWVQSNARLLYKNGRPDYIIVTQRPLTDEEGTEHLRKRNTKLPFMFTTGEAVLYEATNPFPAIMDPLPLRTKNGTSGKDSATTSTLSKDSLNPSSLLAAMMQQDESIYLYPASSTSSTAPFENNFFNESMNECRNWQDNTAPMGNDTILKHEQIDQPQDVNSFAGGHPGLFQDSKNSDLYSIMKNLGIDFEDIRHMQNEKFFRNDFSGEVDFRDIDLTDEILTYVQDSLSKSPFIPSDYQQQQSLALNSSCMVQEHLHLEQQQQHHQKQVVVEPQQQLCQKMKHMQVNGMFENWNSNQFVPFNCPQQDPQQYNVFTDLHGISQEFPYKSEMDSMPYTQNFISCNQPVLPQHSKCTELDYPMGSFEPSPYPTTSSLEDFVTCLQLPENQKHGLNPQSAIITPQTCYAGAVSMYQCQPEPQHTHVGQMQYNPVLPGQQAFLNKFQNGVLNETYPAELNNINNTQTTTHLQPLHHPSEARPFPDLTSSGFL
DAX1 inh: DAX1 (NR0B1) inhibitors, primary screen, cell-based, HEK293, Gal4-DAX1, luciferase luminescence | inhibition, % at 6.75 µM | HEK293 Gal4-DAX1 luciferase reporter | 340,000 tested, 0.99% active;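 active = inhibition above the mean over all tested compounds plus 3 SD, cut at about 4.2% in these data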;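 also: 0% = DAX1-transfected cells with DMSO and 100% = empty-vector control cells with DMSO; inhibition shows as a rise in luminescence from relieved DAX1 repression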
The depositor's hits bear a star; ? = inconclusive; / = no result shown. Shown are actives, neighbours in structure and some others; about 5.9% of the full set was active somewhere.

SMILES | HSF1 inh | HSP90 inh | GAA850 FXN act | HSF-1 act | AHR activator | DAX1 inh
Cc1nn2cc(-c3ccc(-c4ccccc4)cc3)nc2s1 | -7 | 1 | 1 | 11 | -1 | 1
CCCCN1C(=O)C(CC(=O)NCC2CCCCC2)CC(C(=O)N(C(C)C)C(C)C)=C1C (stereo not given) | / | / | 1 | / | / | 1
Oc1nc(Nc2ccc(F)cc2)sc1/C=C1\C=Nc2ccccc21 | 14 | 6 | 3 | 16 | 122* | 0
O=C1c2ccccc2-c2nnc(-c3ccc(F)cc3)cc21 | 12 | -2 | 2 | 38 | -8 | 7.1*
CCOc1cc(-c2c(C#N)c(N)nc3c2CCc2ccccc2-3)ccc1O | 15 | -1 | 0 | 35 | -1 | 1
CCCn1c(=N)c(C#N)cc2c(=O)n3cccc(C)c3nc21 | -5 | 2 | / | 3 | 32 | /
C=CCS/C(N)=N\N=C\c1c(O)ccc2ccccc12 | 31 | 0 | 7 | 22 | 56* | 4
O=C(/C=C/c1cccc(F)c1)Nc1ccc(S(=O)(=O)Nc2ncccn2)cc1 | -3 | 5 | 2 | 12 | 54* | -1
CCOc1ccccc1N1CC(C(=O)Nc2ccc(S(=O)(=O)N3CCCCC3)cc2)CC1=O (stereo not given) | 9 | / | 0 | -6 | 1 | 0
COc1ccc(C(=O)Nc2cc(OC)c(Cl)cc2OC)cc1 | -23 | -5 | 3 | -43 | 42 | 1
COc1ccccc1/C(O)=C(\C#N)c1nc2ccccc2[nH]1 | -10 | -2 | 0 | -9 | 48* | 3
Cc1cc(NC(=O)CSc2n[nH]c(-c3ccc(Cl)cc3Cl)n2)no1 | / | / | 2 | / | 7 | 0
C=CCc1c(C)nc(N2CCSCC2)[nH]c1=O | 3 | -1 | 0 | 15 | 0 | 4.3*
Cc1ccc(C)c(N/C(N)=N/c2nc(C)cc(C)n2)c1 | -1 | 0 | -1 | -5 | 29 | -2
CNc1cc(C)c(C#N)c2nc3ccccc3n12 | -1 | 2 | 1 | 4 | 7 | -1
Cc1ccc2nc(-c3ccc(O)cc3)c(Nc3ccc4c(c3)OCCO4)n2c1 | 15 | -3 | 0 | 13 | 3 | 0
CCN1CCN(C(=O)C2=CC(c3ccc(C)cc3)=NS(=O)(=O)N2C)CC1 | -2 | 2 | 0 | -6 | 35 | 4.5*
O=C(Cc1cccs1)NCCS(=O)(=O)N1CCN(c2cccc(Cl)c2)CC1 | 2 | / | 0 | 5 | 1 | 0
CCCCc1ccc(NC(=O)CSc2nnc(C)c(=O)n2N)cc1 | 7 | 1 | 2 | 17 | 3 | -1
COc1ccnc(CSC(N)=Nc2cccc(C(F)(F)F)c2)c1 | 13 | -3 | 5 | 19 | 55* | -2
O=c1[nH]ncc(N/N=C\c2cccnc2)c1Cl | -4 | 0 | 0 | -1 | 12 | 5.2*
O=C(CSc1nnc(-c2ccncc2)n1-c1ccccc1)NCC1CCCO1 (stereo not given) | / | / | 1 | / | 0 | 0
Cn1c(O)c(N=Nc2ccc(F)cc2)c2ccccc21 | 4 | 3 | 4 | 42 | 44 | -1
Cc1ccsc1/C=N/Nc1nc2ccccc2s1 | 36 | -3 | 3 | 66* | 71* | 3
Cc1c(O)ccc2c(CC(=O)N[C@@H](Cc3ccc(O)cc3)C(=O)O)cc(=O)oc12 | -70* | 3 | 4 | -77 | / | 1
SMILES | HSF1 inh | HSP90 inh | GAA850 FXN act | HSF-1 act | AHR activator | DAX1 inh
COc1cccc(C(=O)NC(c2ccccc2)C2CCCC2)c1 (stereo not given) | 31 | 1 | 0 | 69* | 0 | 0
O=C(C[C@H]1C[C@@H]2c3cc(NC(=O)Nc4ccccc4F)ccc3O[C@@H]2[C@H](CO)O1)NCc1ccccn1 | / | / | -1 | / | / | -1
O=C(Cn1c(=O)c(=O)n(Cc2ccccc2)c2ccc(Cl)cc21)NCC1CCCO1 (stereo not given) | / | 0 | -1 | / | -1 | 4.6*
CCc1nc(OCc2ccco2)c2sc3nc4c(cc3c2n1)COC(C)(C)C4 | / | 16* | -2 | / | 31 | -1
Nc1ccc[n+](CC(=O)c2ccccc2)c1 | 9 | 1 | 1 | 26 | 2 | 0
CSCCC(NC(=O)CCC(=O)OCC(=O)[C@@]1(O)CCC2[C@@H]3CCC4=CC(=O)C=C[C@]4(C)C3[C@@H](O)C[C@@]21C)C(=O)O (stereo not given in full) | -52* | -4 | 4 | -59 | 8 | 0
CC1CCCC(C)N1S(=O)(=O)c1ccc(Cl)cc1 (stereo not given) | -1 | -2 | 0 | 12 | -1 | 4.7*
COc1ccc(C(=O)N=c2sccn2C)cc1 | 12 | 1 | 3 | 7 | 40 | 2
CNC(=S)NNC(=O)COc1ccccc1C | 15 | -1 | 1 | 57* | 6 | -1
Cc1ccc(C(=O)OCC(=O)c2ccc(Cl)s2)s1 | 28 | -3 | 2 | 60* | 3 | 0
CCCCNC(=O)c1c(O)c2cccc3c2n(c1=O)CCC3 | 1 | -1 | 1 | 22 | 20 | 1
Clc1ccc(/C=N/Nc2nnc(-c3ncc[nH]3)c3ccccc23)cc1 | 15 | -1 | 2 | 16 | 76* | 2
Cc1sc2nc(CSc3ccc([N+](=O)[O-])cc3)[nH]c(=O)c2c1C | 15 | -2 | / | 28 | 47* | /
Cc1ccc(S/C=C\C(=O)c2ccccc2)cc1 | 85 | 7 | -2 | 118* | -2 | 1
Cc1cc2oc3c(c(=O)c2cc1C)C(c1ccc(C(C)C)cc1)N(CCCN1CCOCC1)C3=O (stereo not given) | 33 | -3 | 0 | 58* | 2 | 0
O=c1[nH]c2ccccc2nc1N1CCOCC1 | -2 | -3 | -2 | 14 | 5 | 0
Cc1nc2sccn2c(=O)c1S(=O)(=O)NCC1CCN(Cc2ccc(Cl)cc2)CC1 | / | / | 0 | / | / | -2
COc1ccc(N(CC(=O)NC2CCCC2)C(=O)c2ccc(C)s2)c(OC)c1 | 1 | 2 | -2 | -16 | -1 | 0
Cc1ccc(NC(=O)N2CCCC2C(=O)Nc2c(C)cc(C)cc2C)cc1 (stereo not given) | 20 | -1 | 0 | 57* | 0 | 0
COc1ccc(C2N(c3ccc(C)cc3)CCN2c2ccc(C)cc2)cc1O | 2 | -1 | 3 | -1 | 4 | 4.9*
O=C(COC(=O)c1c(F)cccc1Cl)NCC1CCCCC1 | / | / | 2 | / | 0 | 1
Cc1ccn2c(NCc3ccc4c(c3)OCO4)c(-c3ccc(O)cc3)nc2c1 | 23 | 2 | 4 | 39 | 66* | 1
Cc1cc(NC(=O)CSc2nnc(CNC(=O)c3ccccc3)o2)no1 | -1 | 4 | -3 | -24 | 6 | 0
COCCNC(=O)CSc1nc2ccc(N3CCOCC3)cc2c(=O)n1CCc1ccccc1 | 4 | 8 | -1 | 10 | 73* | 0
CN(C)/C=C/C(=O)c1cnc(-c2ccccc2Cl)s1 | -6 | -2 | 3 | -11 | 57* | 2
COc1ccccc1CNC(=O)COC(=O)c1nc(Cl)ccc1Cl | -2 | / | 0 | -1 | 3 | 1
CCc1ccc2nc3nc(C)cc(C)c3c(N)c2c1 | / | 0 | -6 | / | 68* | 0
CCOc1nc(Nc2ccc(Cl)cc2)nc(OCC)n1 | -8 | 0 | 1 | 4 | 11 | -1
